Screening results from PubChem BioAssay.
The list is not random: actives were taken first. Their share in the collection is about 3.1%.
VDR inh = blocks the human vitamin D receptor | AID 504847 | VDR-SRC2-3 peptide fluorescence polarization, 2 h | Potency, µM, for inactives: max response, negative = inhibition, most hits filed as inhibitors | 400,000 tested, 0.93% active; also: % is scaled to controls: 0 for no effect and ±100 for the full control effect
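VDR–SRC2-3 interaction, FP format. Cmpds 23 nl via pintool, brief spin, 2 h ambient incubation.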
Pin1 inhibitor = inhibitors of human Pin1; Q13526; Pin1 FP peptide displacement, HiFluor488, 10 min; Potency, µM (top dose mostly 115 µM), inactives show at the highest dose activity, negative = inhibition, most hits filed as inhibitors; 390,000 tested, 0.009% active; AID 504891; active = well fitted inhibition curve with a large enough effect in the polarisation, with a control signal flat, not every such curve was filed as active; inconclusive = small, poorly fitted or top-dose-only effect, or effect the other way, or a change in a side signal; inactive = no such curve, though single readings can be large or run the other way; the % refers to the polarisation; also: % is scaled to controls: 0 for no effect and ±100 for the full control effect
Target sequence (Q13526 whole entry, looked up): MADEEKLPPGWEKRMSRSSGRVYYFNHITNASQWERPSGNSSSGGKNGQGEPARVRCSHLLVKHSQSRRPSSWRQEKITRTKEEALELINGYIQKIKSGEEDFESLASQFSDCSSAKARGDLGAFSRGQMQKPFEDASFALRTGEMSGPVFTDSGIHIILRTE
PLK1 PBD block = blocks phosphopeptide binding to human PLK1 polo-box domain | Plk1 PBD binding of FITC phosphopeptide, fluorescence polarization | Potency, µM, for inactives: max response, negative = inhibition, usual class: inhibitors | 360,000 tested, 2.8% active | AID 720504; also: series mostly up to about 57 µM; % is scaled to controls: 0 for no effect and ±100 for the full control effect; nearly all actives have a fitted effect of over 65% in size
TDP1 block = inhibitors of human tyrosyl-DNA phosphodiesterase TDP1 | Q9NUW8 | recombinant TDP1, AlphaScreen DNA substrate cleavage | Potency, µM (series often up to 130 µM), for inactives: top-dose activity change, negative = inhibition, hits mostly inhibitors | 350,000 tested, 0.28% active | AID 485290; also: % is scaled to controls: 0 for no effect and ±100 for the full control effect; nearly all actives have a fitted effect of over 40% in size
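AlphaScreen read-out: signal falls as enzyme removes the 3' tyrosine-FITC from a 5'-biotinylated DNA oligo (15 nM, 5 min, RT). Enzyme was E. coli-made recombinant Tdp1 at 1 nM, exposed to compound for 15 min beforehand; beads 10 ug/ml, 10 min.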
Tb PFK inh = T. brucei PFK enzyme inhibition; O15648; T. brucei PFK, ADP-Glo luminescence; Potency, µM (highest dose often 57.5 µM), inactives show at the highest dose activity, negative = inhibition, most hits filed as inhibitors; 330,000 tested, 0.17% active; AID 485367;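 also: 0% = uninhibited 1x PFK enzyme wells and -100% = no-enzyme wells; nearly all actives have a fitted effect of over 60% in size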
Target sequence (O15648 whole entry, looked up): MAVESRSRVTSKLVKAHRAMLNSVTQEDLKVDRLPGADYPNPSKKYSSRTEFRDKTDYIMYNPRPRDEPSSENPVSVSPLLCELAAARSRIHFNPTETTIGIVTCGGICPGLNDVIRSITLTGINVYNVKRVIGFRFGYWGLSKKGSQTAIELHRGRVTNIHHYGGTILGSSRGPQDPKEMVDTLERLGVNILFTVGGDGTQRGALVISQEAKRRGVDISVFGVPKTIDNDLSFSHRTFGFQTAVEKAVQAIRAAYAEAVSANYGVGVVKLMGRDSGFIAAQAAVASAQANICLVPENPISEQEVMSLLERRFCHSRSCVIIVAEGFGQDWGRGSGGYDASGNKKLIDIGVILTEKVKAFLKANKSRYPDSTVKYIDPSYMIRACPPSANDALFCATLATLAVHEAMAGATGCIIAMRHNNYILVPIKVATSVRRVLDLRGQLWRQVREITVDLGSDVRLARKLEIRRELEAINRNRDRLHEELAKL
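ADP-Glo luminescence quantified ADP after 45 min at room temperature, with 1.25 nM T. brucei PFK, 0.1 mM ATP and 0.5 mM fructose-6-phosphate in pH 8.0 TEA buffer. qHTS titrations up to 57 µM; curves classified by quality.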
ASM inhibitor = inhibitors of human secretory acid sphingomyelinase; placental ASM, HMU-PC fluorogenic substrate, 60 min; Potency, µM (series often up to 57.5 µM), for the others: at the top dose activity change, negative = inhibition, actives largely listed as inhibitors; 340,000 tested, 0.006% active; AID 504937
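Human placenta-derived ASM enzyme was preincubated with compound for 10 minutes at room temperature, then given fluorogenic substrate HMU-PC0 (9 uM final) for 60 minutes at 37 °C; a pH 10 stop preceded fluorescence reading at Ex 386/Em 447 nm.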
Starred values were filed as active, the others as inactive; ? = inconclusive; . = no result shown; [ ] = dose if it differs, or a comment. Unless noted, calls follow the shape of the dose curve; as a rule, active = well fitted curve in the direction sought with a large enough effect; inconclusive = small, poorly fitted or top-dose-only effect, or another doubt; inactive = no such curve, though single readings can be large; an effect the other way counts as inactive or inconclusive. Potency is read from the fitted curve at half-maximal effect.

SMILES | VDR inh | Pin1 inhibitor | PLK1 PBD block | TDP1 block | Tb PFK inh | ASM inhibitor
CCCc1cc2c(c(=O)o1)C(O)C1OC1C2=O (stereo unspecified) | . | . | . | -14.3%[21 µM] | . | .
COc1ccc(C2=CC3=C(Br)C(=O)C(C)(OC(=O)c4ccc(Cl)nc4)C(=O)C3=CO2)cc1 (stereo unspecified) | -7.9% | ? | 11.9µM* | -5.0% | 0.9% | -4.5%
CCCCn1c(N)c(N(CC(C)C)C(=O)c2cc(-c3ccco3)nc3ccccc23)c(=O)[nH]c1=O | -7.6% | 36.6% | -15.0% | . | -13.7% | 30.5%
O=C(O)c1[nH]c2ccccc2c1NS(=O)(=O)c1ccc(F)cc1 | -4.1% | -22.1% | ? | 6.2% | 0.6% | 4.8%
O=C(/C=C/c1cccs1)NC1CCS(=O)(=O)C1 (stereo unspecified) | 89.1µM* | -4.8% | 26.7µM* | 3.0% | 1.7% | -1.3%
CC(NC(=O)CSc1nc2sc3c(c2c(=O)n1-c1ccccc1)CCCC3)c1ccccc1 (stereo unspecified) | -6.0% | 1.5% | -7.1% | -5.0% | 1.6% | -3.4%
COc1ccc(CCc2c[nH]c(=O)c3cncnc23)cc1OC | -25.1% | -2.3% | . | 2.1% | . | .
COC(=O)c1ccc(Cn2ncc3c4sc(C)cc4n(C)c3c2=O)cc1 | . | 0.0% | . | . | . | .
COc1cc(CN2CCN(c3ccccc3F)CC2)c([N+](=O)[O-])cc1OC | -15.6% | -10.4% | 26.7µM* | -8.3% | 0.4% | -4.3%
O=C(C=Cc1ccco1)c1ccco1 | -6.7% | 1.3% | -9.4% | . | . | 93.2%
CC(=O)Oc1ccc(C(=O)[C@H]2[C@H]3C(=O)N(c4cccc5ccccc45)C(=O)[C@H]3[C@@H]3C=CC=NN32)cc1 | -12.6% | 8.3% | 42.3µM* | 10.7% | -3.4% | -2.6%
CCCCC(=O)NC(c1ccc(Cl)cc1Cl)c1ccc2cccnc2c1O (stereo unspecified) | ? | -0.1% | 3.36µM* | . | 0.7% | -0.2%
Cc1ccccc1-c1cncnc1NC1CCNCC1 | -4.6% | . | . | -7.7%[56.1 µM] | . | .
NCC(=O)N[C@@H](CCCN=C(N)N)C(=O)NCC(=O)N[C@@H](CCC(=O)O)C(=O)N[C@@H](CO)C(=O)O | -0.3% | . | . | 10.8% | . | .
COC(=O)c1sc(=S)n(-c2cccc(Cl)c2)c1N | ? | 0.2% | 8.44µM* | 3.1% | -1.1% | 1.8%
CC1CCn2c(nc3cc(C(=O)NCc4ccc(OC(C)C)cc4)ccc32)C1 (stereo unspecified) | 14.5% | 1.0% | . | 0.0% | . | .
O=C(Nc1ccc(Cl)cc1Cl)c1cccc(N2C(=O)C=CC2=O)c1 | ? | 22.4% | 1.89µM* | 0.0% | -3.3% | -0.2%
CN1CCN(c2cccc(Nc3nn4c(=O)c5ccc(Br)cc5nc4s3)c2)CC1 | . | 2.5% | . | . | . | .
O=C(O)CN1C(=O)/C(=C\c2cc(Br)ccc2OCc2ccc([N+](=O)[O-])cc2)SC1=S | 35.5µM* | . | 21.2µM* | . | ? | -1.1%
CCOc1ccccc1CNC(=O)C1CCN(Cc2cc3ccccc3n2Cc2ccccc2)CC1 | -0.1% | 21.4% | . | 2.5% | . | .
COc1cc(/C=C/C(=O)c2cccs2)cc(OC)c1OC | 12.6µM* | . | . | 23.8% | . | .
CCCCc1nc2c(c3c1C[C@H](C)OC3)CN(C(=O)C1CC1)CC2 | . | . | . | -0.5%[12.3 µM] | . | .
O=C1CCc2cc(S(=O)(=O)Nc3cccc(Br)c3)ccc2N1 | . | -2.4% | . | 0.1% | . | .
CCn1nnc2cc(C(=O)Nc3cccc(Cl)c3C)ccc21 | 8.7% | 3.8% | . | 0.0% | . | .
N#Cc1c(-c2cccnc2)c2c([nH]c1=S)CCCC2 | -24.1% | 3.4% | 11.9µM* | -1.0% | -29.4% | 1.4%
SMILES | VDR inh | Pin1 inhibitor | PLK1 PBD block | TDP1 block | Tb PFK inh | ASM inhibitor
Cc1cc(C)c(-c2csc(Cc3nc(-c4cc5ccccc5oc4=O)cs3)n2)cc1C | ? | ? | 26.7µM* | -5.5% | -2.9% | 8.2%
O=C(CCN1C(=O)C2C3C=CC(C3)C2C1=O)Nc1nccs1 (stereo unspecified) | -3.0% | -8.7% | 29.9µM* | 3.1% | 1.9% | -0.7%
CC(=O)Nc1ccn(C2OC(C(COC(C)=O)NC(=O)C(C)NC(=O)OC(C)(C)C)C(OC(C)=O)C2OC(C)=O)c(=O)n1 (stereo unspecified) | -5.4% | 0.7% | . | 6.8% | . | .
CN(CC(=O)Nc1cccc(F)c1)C(=O)c1cc(-c2ccco2)nc2ccccc12 | ? | ? | 33.6µM* | . | -21.9% | .
O=C(O)c1cnc2ccccc2n1 | ? | 3.4% | 26.7µM* | 0.0% | 0.1% | 1.2%
O=C(COc1ccc(Cl)cc1Cl)NCCN1CCCCC1 | . | . | 3.2% | . | . | .
COc1ccccc1NC(=O)CCC(=O)c1ccc(-c2ccccc2)cc1 | ? | ? | 29.9µM* | 3.4% | 2.4% | -1.0%
CCCCNC(=O)CCCN1C(=O)c2ccccc2Sc2ncccc21 | 1.6% | -2.8% | . | 0.0% | . | .
N#Cc1c(-c2ccco2)c2c([nH]c1=S)CCCC2 | -10.1% | ? | 11.9µM* | 10.5% | ? | -0.6%
Nc1ccn([C@@H]2O[C@H](CO)[C@H](O)C2(F)F)c(=O)n1 | -10.3% | . | . | . | . | .
CC(=O)Nc1cc(NC(C)=O)cc(C(=O)NCC2(N3CCOCC3)CCCCC2)c1 | -8.6% | 10.8% | -7.1% | 22.4µM* | -23.7% | -1.4%
Cc1cccc(N2CCN(S(=O)(=O)c3ccc4c(c3)NC(=O)CO4)CC2)c1C | -26.8% | -1.8% | 26.7µM* | 4.1% | 0.4% | -13.7%
CCC(C)n1c(=O)c2sccc2n2c(CCCC(=O)Nc3ccc(F)cc3)nnc12 (stereo unspecified) | 2.5% | -1.3% | . | 2.6% | . | .
Nc1nc(=S)c2ncn(C3OC(CO)C(O)C3O)c2[nH]1 (stereo unspecified) | 70.8µM* | . | 10.6µM* | ? | ? | ?
CCS(=O)(=O)N1CC(=O)N(c2ccc(Cl)cc2C)C(C)(C(=O)NC2CCCCCC2)C1 (stereo unspecified) | 4.8% | 3.0% | . | -2.5% | . | .
CC1CCN(C(=S)c2ccc(O)cc2)CC1 | -11.2% | -6.5% | ? | 2.0% | 0.1% | 2.2%
O=C(CC(c1cccs1)N1Cc2ccccc2C1=O)Nc1cccc(F)c1 (stereo unspecified) | 3.5% | 11.9% | . | 5.6% | . | .
COc1cccc2cc(C(=O)CS(=O)(=O)c3ccc(Cl)cc3)c(=O)oc12 | -16.8% | ? | 16.8µM* | 3.0% | -9.9% | 1.6%
COc1ccc(CNC(=O)CC(C)S(=O)(=O)c2ccc3c(c2)NC(=O)CO3)cc1 (stereo unspecified) | -1.0% | 1.8% | 23.8µM* | 1.1% | 0.9% | 3.8%
COc1cccc(/C=C/c2ccccn2)c1O | -27.3% | -2.0% | 26.7µM* | 3.6% | 2.0% | -0.6%
CCOc1ccc(-n2cc(-c3ccccc3)c3c(N4CCN(c5ccccc5OC)CC4)ncnc32)cc1 | 15.3% | -7.1% | . | 10.4% | . | .
COc1cc(OC)c(OC)cc1/C=C1\Oc2cc(OCC(=O)N3Cc4ccccc4C[C@H]3C(=O)O)ccc2C1=O | -3.5% | ? | 50.7% | . | 12µM* | -3.8%
